According to PubChem BioAssay AID1452 (National Center for Advancing Translational Sciences (NCATS), 2008):
The whole screen tested about 150,000 compounds, of which about 190 (0.13%) were called active. Inconclusive results (about 2%) are left out. Calls come from the whole dose curve; as a rule, active = well fitted inhibition curve with a large enough effect; inconclusive = small, poorly fitted or top-dose-only effect; inactive = flat fitted curve, though single readings scatter. The full list was thinned out, with actives kept by preference.

Each molecule was assayed against Polyunsaturated fatty acid lipoxygenase ALOX12 (Homo sapiens) (UniProt P18054) (assay: qHTS Assay for Inhibitors of 12-hLO (12-human lipoxygenase)). Details: purified 12-hLO, xylenol orange hydroperoxide absorbance; series mostly up to 57.1 µM.
Polyunsaturated fatty acid lipoxygenase ALOX12 (Homo sapiens), sequence (P18054 whole entry, looked up): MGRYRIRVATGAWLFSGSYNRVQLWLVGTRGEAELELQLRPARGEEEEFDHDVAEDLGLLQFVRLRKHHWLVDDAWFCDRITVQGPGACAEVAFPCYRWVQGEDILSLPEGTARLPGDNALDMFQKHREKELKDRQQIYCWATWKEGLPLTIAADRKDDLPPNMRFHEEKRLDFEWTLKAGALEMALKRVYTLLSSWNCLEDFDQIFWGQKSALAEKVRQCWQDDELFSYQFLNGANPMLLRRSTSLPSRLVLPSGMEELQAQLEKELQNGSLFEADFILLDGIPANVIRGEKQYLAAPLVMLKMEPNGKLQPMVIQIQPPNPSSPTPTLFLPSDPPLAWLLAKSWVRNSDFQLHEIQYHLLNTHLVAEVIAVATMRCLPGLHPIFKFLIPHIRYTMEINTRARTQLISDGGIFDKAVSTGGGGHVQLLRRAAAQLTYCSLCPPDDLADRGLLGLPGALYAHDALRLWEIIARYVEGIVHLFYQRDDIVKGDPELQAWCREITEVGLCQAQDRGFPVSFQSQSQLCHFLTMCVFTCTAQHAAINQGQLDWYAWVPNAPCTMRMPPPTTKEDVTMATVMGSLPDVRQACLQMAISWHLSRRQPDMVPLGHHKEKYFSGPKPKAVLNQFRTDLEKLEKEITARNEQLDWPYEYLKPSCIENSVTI
From the text: Assay Provider: Holman, T.R., University of California, Santa Cruz Screening Center PI: Austin, C.P. Screening Center: NIH Chemical Genomics Center [NCGC] Human lipoxygenase 12hLO is a member of the closely related lipoxygenase family of enzymes which catalyze the site-specific oxidation of arachidonic acid to various hormone precursor molecules and as such is a candidate for drug development in a variety of disease areas, such as cancer and inflammation. Inhibition of 12hLO activity was screened by utilizing arachidonic acid as a substrate. The extent of hydroperoxide product formation was measured by a secondary chromogenic reaction in which xylenol orange (XO, Sigma-Aldrich, cat. number 39,818-7) reacts with the ferric ions produced from the reaction between the hydroperoxide and ferrous ions. The Fe(III)-XO complex is characterized with red-shifted absorbance at 560 nm. A purified preparation of human 12hLO was supplied by Professor Ted Holman, University of California, Santa Cruz.
Assay Protocol: Buffer: 25 mM Hepes pH 7.0, 0.01% Triton X-100. Reagents/Controls: Buffer in columns 3 and 4 as negative control (no enzyme). Substrate solution: 40 uM arachidonic acid (Sigma-Aldrich, St. Louis, MO) final concentration dispensed throughout the plate. Enzyme: 150 nM 12hLO final concentration in columns 1, 2, 5-48. Column 1 is neutral (100% activity). Column 2 contained pin-transferred titration of NDGA (nordihidroguaiaretic acid, Sigma-Aldrich, N 5023, top concentration 20 mM in DMSO, then 1:3 dilution in duplicate). (Dilution factor: 23 nL into 4 uL.) Chromogenic detection reagent (divalent iron/xylenol orange, Fe-XO): 200 uM xylenol orange plus 300 uM ferrous ammonium sulfate prepared freshly in 50 mM sulfuric acid. Assay Steps: Three uL of enzyme were dispensed to 1536-well Greiner black clear bottom plates. Compounds and controls (23 nL) were transferred via Kalypsys PinTool. The plates were incubated for 15 min at room temperature, and then 1 uL of substrate solution was added to start the reaction. After room temperature incubation for 30 minutes, 4 uL of Fe-XO solution was added to each well and the plates were incubated for 30 min. The absorbance at 405 and 573 nm were measured using ViewLux (Perkin-Elmer) High-throughput CCD imager and absorbance protocol settings. The 573-to-405 absorbance ratio was used to compute reaction progress.
% is set by controls: 0 for no effect and ±100 for the full control effect; potency is the fitted concentration of half-maximal effect.
Note: nearly all actives have a fitted effect of over 55% in size.

Activity change, negative = inhibition, inactive:
N#Cc1ccsc1NC(=O)CN1CCN(S(=O)(=O)c2cc(Cl)ccc2Cl)CC1
CC(=O)c1ccc2c(ccc3ccccc32)c1
O=C(CN1C(=O)c2cccc3cccc(c23)C1=O)N1CCCCC1
Cc1cccc(N2CCN(C(=O)/C=C/c3ccco3)CC2)c1C
Cc1ccc(C2=NN(C(=O)CSc3nc(N)cc(N)n3)C(c3ccco3)C2)cc1 (stereo unspecified)
COc1ccc(-c2cc(C(F)(F)F)nc(SCC(=O)Nc3ccc4c(c3)OCO4)n2)cc1OC
COC(=O)CN1C(=S)N(c2ccccc2)C(=O)C1CC(=O)Nc1ccc(Cl)cc1 (stereo unspecified)
COc1cc(NC(=O)COC(=O)CSc2ccc3ccccc3c2)c(C)cc1[N+](=O)[O-]
CC(C)CCN1C(=O)c2ccc(C(=O)Nc3cccc(S(N)(=O)=O)c3)cc2C1=O
CCOC(=O)C1=C(C(=O)OCC)C(C(=O)OCC)N(S(=O)(=O)C(F)(F)F)c2ccccc21 (stereo unspecified) -4.37% [at 0.00818 µM]
CCCCC/C=C\C/C=C\CCCCCCCCCC(=O)NCC(=O)O
CC(=O)c1c(N2CCN(c3ccc(F)cc3)CC2)nc(=S)n(-c2ccccc2)c1C
CCCCC(CC(C)O)c1n[nH]c(=S)n1-c1ccccc1 (stereo unspecified)
COC(=O)C1=C(C(=O)OC)[C@@H]2N(C)c3ccccc3[C@@]23C[C@@H](C(=O)OC)N(S(=O)(=O)c2ccc(Br)cc2)C3=N1 2.4% [at 11.4 µM]
C=CCN(c1ccc(C(=O)Nc2cc(C)cc(C)c2)cc1)S(C)(=O)=O
C[C@H]1Cc2c(COc3ccccc3)nc3c(c2CO1)CN(C(=O)NCc1ccco1)CC3 1.43% [at 11.4 µM]
Cc1ccc(S(=O)(=O)N2CCC(=O)N([C@H](COCc3ccccc3)Cc3ccccc3)CC2)cc1 0.261% [at 0.00818 µM]
CCCCCCCC[C@@H](O)/C=C/C=C/C=C\[C@@H](O)CCCC(=O)O
C[C@@H]1C(c2ccc(F)cc2)=NN(c2ccc(Br)cc2)[C@H]1C(=O)N1CCOC1=O -4.22% [at 0.00818 µM]
CCn1c(=O)cc(SCC(=O)NCCC2=CCCCC2)c2ccccc21
O=C(/C=C/c1ccc([N+](=O)[O-])cc1)NCCSCc1ccco1
CCCCC/C=C\C[C@H](O)/C=C/C=C/C=C/[C@@H](O)CCCC(=O)O
CC(=O)c1c(C)[nH]c(C(=O)OCC(=O)Nc2cc(S(=O)(=O)N3CCCCC3)ccc2C)c1C
CCOC(=O)C1=C(C)c2ccccc2OC1C(=O)OCC (stereo unspecified) 1.63% [at 0.00818 µM]
Cc1c(/C=N/N2C(=O)C3C4C=CC(C4)C3C2=O)c2ccccc2n1C (stereo unspecified)
NC(=O)C[C@@H]1NC(=O)CNC(=O)c2cc([N+](=O)[O-])cc(I)c2NCCC(C(N)=O)NC1=O (stereo partly specified)
O=C(COC(=O)[C@H](Cc1ccccc1)NC(=O)c1cccs1)Nc1cc(F)ccc1F
CCCCc1cc2c(s1)CCCC/C2=N/O
COc1cccc(-c2cc(=O)c3cc(NC(=O)c4ccc(C)cc4)ccc3[nH]2)c1 0.685% [at 0.00818 µM]
C=C1c2cccc(OC)c2O[C@H](C(=O)OCC)[C@@H]1CCCCCC -4.96% [at 0.00818 µM]
Cc1nc(-c2ccccc2)cn2c1nc1ccccc12
O=C(O)CC(Cc1ccccc1)C(=O)Nc1ccc([N+](=O)[O-])cc1 (stereo unspecified)
C/C(CC(=O)NC(C)(C)C)=N\NC(=O)c1ccco1
COC(=O)C1=C(C(=O)OC)[C@@H]2N(Cc3ccccc3)c3ccccc3[C@@]23C[C@@H](C(=O)OC)N(S(=O)(=O)c2ccc(C(F)(F)F)cc2)C3=N1 -1.93% [at 11.4 µM]
Cn1cccc1/C=N/NC(=O)c1ccc(OC(F)(F)C(F)F)cc1
CCCCCCCC1=Cc2ccc(F)cc2C(C(C(=O)OC)C(=O)OC)N1C(=O)OC (stereo unspecified) 0.612% [at 11.4 µM]
COc1ccc(-n2c(=S)[nH]c3sc4c(c3c2=O)CCc2ccccc2-4)cc1
COc1ccc(CCC(=O)OCC(=O)Nc2ccc(C)c(S(=O)(=O)N(C)C)c2)cc1
CCOc1cc(/C=N/NC(=O)OC)ccc1OCCSc1ccc(Cl)cc1
CCOC(=O)N1CCN(C(=O)C2CCN(Cc3ccc(OC)cc3OC)CC2)CC1
COc1cc(CCC(=O)OCC(=O)Nc2cccc(S(N)(=O)=O)c2)cc(OC)c1OC
Cc1ccccc1NC(=S)Nc1cccc([N+](=O)[O-])c1
CC/C=C\C/C=C\C/C=C\C/C=C\C/C=C\C/C=C\CCC(=O)NC(C)C(=O)O (stereo unspecified)
CCOC(=O)c1ccccc1N1C(=O)C2Sc3[nH]c(=O)sc3C(/C=C/c3ccccc3)C2C1=O (stereo unspecified)
CCS(=O)(=O)Nc1cccc(-c2cc(-c3ccccc3)c3cc(C)ccc3n2)c1
C=CCn1c2ccccc2c2nnc(SCc3[nH]c(=O)[nH]c3C(=O)CCCCC(=O)OCC)nc21
Cc1ccc(NC(=O)Cn2nc(C)c3ccccc3c2=O)c(C)c1
COc1ccc(-c2nc3c(c4c2C[C@H](c2ccccc2)OC4)CN(C(=O)c2ccco2)CC3)c(C)c1 3.56% [at 11.4 µM]
COc1cc(OC)c2c(c1)OC(=O)CC2c1cc(OC)c(OC)c(OC)c1 (stereo unspecified) -5.58% [at 0.00818 µM]
O=[N+]([O-])c1ccc(NCCCO)c(C(F)(F)F)c1
CCCCC/C=C\C/C=C\CCCCCCCCCC(=O)O
COc1ccc(C2NC(=S)NC3=C2CCc2ccccc23)cc1OC (stereo unspecified)
N=C1/C(=C/c2cccn2-c2cccc([N+](=O)[O-])c2)C(=O)N=C2SC=CN12

Potency, active:
Cc1ccc(NC(=S)Nc2ncccc2C)c(C)c1 17.8 µM
S=C(NCc1ccc(Cl)cc1)NC12CC3CC(CC(C3)C1)C2 22.4 µM
C=CC(=O)c1ccc2ccccc2c1 2.51 µM
